Assay results as given in PubChem BioAssay (NCATS).
“And” between values parts separate entries of the source, which are not always exact repeats. Identical values can stand only once. Inconclusive results are not listed. Entries that show only a call come without a potency. The source made the active and inactive calls. Unless noted, calls come from the whole dose curve; as a rule, active = well fitted curve in the direction sought with a large enough effect; inconclusive = small, poorly fitted or top-dose-only effect, or another doubt; inactive = no such curve, though single readings can be large; an effect the other way counts as inactive or inconclusive.

Experiments:
[1] = biological target: Calcium and integrin-binding protein 1 (Homo sapiens) (UniProt Q99828); experiment: Primary qHTS for Identification of Calcium Integrin Binding Protein 1 (CIB1) Competitor (AID 1508620); conditions: CIB1-GST / FITC-alphaIIb peptide fluorescence polarization; series mostly up to 57.7 µM;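 note: GST tagged CIB1 binding a fluorescein labelled alphaIIb integrin peptide tracer; top concentration of the series differs between compounds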
Method in brief: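 Fluorescence polarization competition: GST-tagged CIB1 (1 uM final) preincubated with compound 15 min at room temperature, then FITC-labelled alphaIIb peptide (100 nM final) added. After 15 min at room temperature, polarization read at Ex 480/Em 540.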

[2] = qHTS to identify inhibitors of the type 1 interferon - major histocompatibility complex class I in skeletal muscle: primary screen against the NCATS Mechanism Interrogation Plate v5.0 (MIPE) Libary (AID 1347411); conditions: iHSKM cells + IFN-b, HiBiT-tagged MHC-I luminescence, 24 h; series mostly up to 45.8 µM; note: nearly all actives have a fitted effect of over 65% in size; note: potency is the fitted concentration of half-maximal effect
Method in brief: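 IFN-beta-driven (4 ng/ml) HLA-B-HiBit expression in CRISPR-tagged C25cl48 myoblasts; compounds 11-pt, 1:3, max 46 uM, 24 hr exposure; lytic NanoLuc complementation luminescence.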

[3] = Primary qHTS for small molecule stabilizers of the endoplasmic reticulum resident proteome: Secreted ER Calcium Modulated Protein (SERCaMP) assay (AID 1508630); conditions: SH-SY5Y GLuc-SERCaMP (Gaussia luciferase released on ER calcium loss) secretion, thapsigargin, luminescence; series mostly up to 38.4 µM
Method in brief: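 The SH-SY5Y reporter protocol was run at 3 concentrations up to 38.3 uM (primary) or 11 concentrations (follow-up): 16 h compound, 100 nM thapsigargin for 4 h, then extracellular luciferase luminescence.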

[4] = Primary qHTS for inhibitors of nuclear receptor binding SET domain protein 2 (NSD2) in an isogenic RCH-ACV NSD2 p.E1099K mutant (9B) (AID 1645876); conditions: RCH-ACV NSD2 E1099K (9B) viability, CellTiter-Glo, 72 h; series mostly up to 44.9 µM; note: potency is the fitted concentration of half-maximal effect; nearly all actives have a fitted effect of over 70% in size
[5] = Primary qHTS for inhibitors of nuclear receptor binding SET domain protein 2 (NSD2) in an RCH-ACV wild type WT cells (2C) (AID 1645877); conditions: RCH-ACV (leukaemia line) NSD2 WT (2C) viability, CellTiter-Glo, 72 h; series mostly up to 44.9 µM; note: potency is the fitted concentration of half-maximal effect; nearly all actives have a fitted effect of over 70% in size
[6] = biological target: Catechol O-methyltransferase (Homo sapiens) (UniProt P21964); experiment: Confirmatory Screen for Target Class Profiling of Small Molecule Inhibitors of Methyltransferases (AID 1745852; calls by dose curve); conditions: MTase-Glo luminescence, SAH detection, recombinant enzyme; measured here: COMT max response; stronger effect = lower value
[7] = biological target: Guanidinoacetate N-methyltransferase (Homo sapiens) (UniProt Q14353); experiment: as above; conditions: MTase-Glo luminescence, SAH detection, recombinant enzyme; activity change, negative = inhibition: at 57.3 µM (top of the series); series mostly up to 57.3 µM
[8] = Validation qHTS assay for inhibitors of Activation Induced Cytidine Deaminase (AID): UDG Counterscreen signal (AID 1347427); conditions: biochemical UDG counterscreen, fluorescence signal; series mostly up to 115 µM
Method in brief: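 Fluorescence at 560 nm excitation, 665 nm emission reports UDG signal after 250 mM NaOH (2x) addition and 30 min. Enzymes (AID 1 uM, UDG 2 U/mL, at 4/3x) preincubated 10 min with compound, then 4 h with 4x 250 nM DJC20/DJC23 substrate at room temperature.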

[9] = biological target: Single-stranded DNA cytosine deaminase (Homo sapiens) (UniProt Q9GZX7); experiment: Validation qHTS assay for inhibitors of Activation Induced Cytidine Deaminase (AID): AID signal (AID 1347429); conditions: Recombinant AID, FRET ssDNA deamination with UDG, fluorescence; series mostly up to 115 µM
Method in brief: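 Compounds (up to 114 uM final) are tested against AID plus UDG using DJC20/DJC23 FRET substrate. Reactions incubate 4 hr at room temperature, receive NaOH for 30 min, and are read at Ex 540/Em 590 nm.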

[10] = Primary qHTS for inhibitors of La Crosse Virus (LACV) - induced cell death in SH-SY5Y cells (AID 1508616); conditions: SH-SY5Y LACV cytopathicity rescue, ATP luminescence, 6 d; series mostly up to 4.29 µM;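 note: top concentration of the series differs between compounds; higher means more rescue of cells from virus-induced death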
Method in brief: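 Screening measures cell viability in LACV-infected SH-SY5Y cultures. Compound was added before virus (0.01 MOI), and ATP was detected by luminescence 6 days later.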

Sequence of Calcium and integrin-binding protein 1 (Homo sapiens) (Q99828 whole entry, looked up): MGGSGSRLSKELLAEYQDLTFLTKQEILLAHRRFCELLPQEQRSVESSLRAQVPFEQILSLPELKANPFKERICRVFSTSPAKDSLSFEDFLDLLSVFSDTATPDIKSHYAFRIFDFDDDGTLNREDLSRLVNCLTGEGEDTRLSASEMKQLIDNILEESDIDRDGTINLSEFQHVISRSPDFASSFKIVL
Sequence of Catechol O-methyltransferase (Homo sapiens) (P21964 whole entry, looked up): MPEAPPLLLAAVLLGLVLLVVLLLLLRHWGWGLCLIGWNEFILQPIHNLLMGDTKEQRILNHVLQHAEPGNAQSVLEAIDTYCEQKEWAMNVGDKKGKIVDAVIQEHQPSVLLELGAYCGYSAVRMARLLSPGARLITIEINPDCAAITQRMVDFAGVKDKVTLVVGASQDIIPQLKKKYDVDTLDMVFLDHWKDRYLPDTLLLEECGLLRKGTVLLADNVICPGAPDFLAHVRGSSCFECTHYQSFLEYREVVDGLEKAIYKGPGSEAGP
Sequence of Single-stranded DNA cytosine deaminase (Homo sapiens) (Q9GZX7 whole entry, looked up): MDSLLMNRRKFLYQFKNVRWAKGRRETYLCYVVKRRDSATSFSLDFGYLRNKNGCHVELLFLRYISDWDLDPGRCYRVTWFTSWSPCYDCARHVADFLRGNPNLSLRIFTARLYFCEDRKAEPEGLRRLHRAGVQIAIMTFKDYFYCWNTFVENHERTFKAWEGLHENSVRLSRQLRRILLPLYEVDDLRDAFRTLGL

**Q.** For CC(C)(O)[C@H]1CC[C@@](C)([C@H]2[C@@H](O)C[C@@]3(C)[C@@H]4C[C@H](O[C@@H]5O[C@H](CO)[C@@H](O)[C@H](O)[C@@H]5O)[C@H]5C(C)(C)[C@@H](O[C@@H]6OC[C@@H](O)[C@H](O)[C@@H]6O)CC[C@@]56C[C@@]46CC[C@]23C)O1, which Potency [1] is on record?
**A.** Its Potency is “inactive”.

**Q.** For Cn1cc(C2=C(c3c4n(c5ccccc35)CCC(CN)C4)C(=O)NC2=O)c2ccccc21 (centres undefined), which Potency [1] is on record?
**A.** The Potency was “inactive”.

**Q.** Which Potency [2] does the source give for Nc1nc(N)c2nc(-c3cccc(O)c3)c(-c3cccc(O)c3)nc2n1 here?
**A.** Its Potency is “inactive”.

**Q.** And the outcome [3]?
**A.** The outcome was “inactive”.

**Q.** And the Potency [4]?
**A.** The Potency was 16.4 µM (active) and 18.6 µM (active).

**Q.** And the Potency [5]?
**A.** The Potency was 13 µM (active) and 16.6 µM (active).

**Q.** For CC(C)[C@H](CO)Nc1nc(Nc2cccc(Cl)c2)c2ncn(C(C)C)c2n1, which Potency [2] is on record?
**A.** Its Potency is 16.5 µM (active).

**Q.** And the Potency [4]?
**A.** The Potency was 9.34 µM (active).

**Q.** What does the source list for c1cc(N[C@@H]2CCNC2)nc(-c2cnc3ccc(-c4cn[nH]c4)cn23)c1?
**A.** Potency [2]: 0.829 µM (active); outcome [3]: inactive; Potency [4]: 2.63 µM (active); Potency [5]: 934 nM (active); activity [6]: -4.23%; Potency [7]: inactive

**Q.** Which Potency [1] does the source give for C=C1C(=O)O[C@H]2[C@@H]1CCC(C)=CCC[C@@]1(C)O[C@@H]21 here?
**A.** Its Potency is “inactive”.

**Q.** For CN[C@H](CC(C)C)C(=O)N[C@H]1C(=O)N[C@@H](CC(N)=O)C(=O)N[C@@H]2C(=O)N[C@H]3C(=O)N[C@H](C(=O)N[C@H](C(=O)O)c4cc(O)cc(O)c4-c4cc3ccc4O)[C@H](O)c3ccc(c(Cl)c3)Oc3cc2cc(c3O[C@@H]2O[C@H](CO)[C@@H](O)[C@H](O)[C@@H]2O[C@H]2C[C@](C)(N)[C@H](O)[C@H](C)O2)Oc2ccc(cc2Cl)[C@H]1O, which outcome [8] is on record?
**A.** Its outcome is “inactive”.

**Q.** And the outcome [9]?
**A.** The outcome was “inactive”.

**Q.** And the outcome [10]?
**A.** Its outcome is “inactive”.

**Q.** What about the Potency [1] of the same compound?
**A.** The Potency was “inactive”.
